According to PubChem BioAssay (NCATS):
Results filed as inconclusive are left out. The source made the active and inactive calls. Unless noted, calls come from the whole dose curve; as a rule, active = well fitted curve in the direction sought with a large enough effect; inconclusive = small, poorly fitted or top-dose-only effect, or another doubt; inactive = no such curve, though single readings can be large; an effect the other way counts as inactive or inconclusive.

Assays:
[1] = qHTS for Inhibitors of the Functional Ribonucleoprotein Complex (vRNP) of Lassa (LASV) Arenavirus: LASV Primary Screen - GLuc reporter signal (AID 1347082; calls by dose curve; tested in HEK293 reporter line; note: potency is the fitted concentration of half-maximal effect; nearly all actives have a fitted effect of over 60% in size)
[2] = P-glycoprotein substrates identified in KB-3-1 adenocarcinoma cell line, qHTS therapeutic library screen (AID 1346986);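 note: potency is the fitted concentration of half-maximal effect; potency is for cytotoxicity meaning loss of cell viability; nearly all actives have a fitted effect of over 60% in size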
Outline: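 In 1536-well format, 500 cells/well received pinned compound titrations and were incubated 72 h, 5% CO2. Viability was read by CellTiter-Glo; cytotoxic if AC50 < 10 uM and efficacy >50%.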

[3] = P-glycoprotein substrates identified in KB-8-5-11 adenocarcinoma cell line, qHTS therapeutic library screen (AID 1346987); note: potency is the fitted concentration of half-maximal effect; nearly all actives have a fitted effect of over 65% in size
Outline: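 Luminescence from CellTiter-Glo, read 5 min after addition, quantified survival of KB-8-5-11 (P-gp-overexpressing) cells exposed to compounds for 72 h. AC50 was derived from concentration-response curves.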

[4] = Cytotoxicity counterscreen for inhibitors of SARS-CoV-2 cell entry (AID 1645845; calls by dose curve; note: potency is the fitted concentration of half-maximal effect; nearly all actives have a fitted effect of over 50% in size)
Outline: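 Counterscreen run in the same HEK293-ACE2 line as the pseudotyped-particle entry assay, without particles. Viability after 48 h at 37 C was read as ATP luminescence, scaled between cell-containing and cell-free wells.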

[5] = Primary qHTS for inhibitors of nuclear receptor binding SET domain protein 2 (NSD2) in an isogenic RCH-ACV NSD2 p.E1099K mutant (9B) (AID 1645876); note: potency is the fitted concentration of half-maximal effect; nearly all actives have a fitted effect of over 70% in size
[6] = Primary qHTS for inhibitors of nuclear receptor binding SET domain protein 2 (NSD2) in an RCH-ACV wild type WT cells (2C) (AID 1645877); note: potency is the fitted concentration of half-maximal effect; nearly all actives have a fitted effect of over 70% in size
[7] = target: Glutathione peroxidase 1 (Homo sapiens) (UniProt P07203); test: Primary qHTS Assay for Inhibitors of Recombinant Selenoprotein Glutathione Peroxidase 1 (GPX1) (AID 1845191); note: nearly all actives have a fitted effect of over 65% in size
Sequence of Glutathione peroxidase 1 (Homo sapiens) (P07203 whole entry, looked up): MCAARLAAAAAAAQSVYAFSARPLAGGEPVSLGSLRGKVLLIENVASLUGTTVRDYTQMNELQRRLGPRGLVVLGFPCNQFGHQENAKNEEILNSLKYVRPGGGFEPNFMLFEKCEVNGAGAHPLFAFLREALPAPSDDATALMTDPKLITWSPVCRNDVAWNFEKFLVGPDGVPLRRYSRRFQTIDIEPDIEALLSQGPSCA
Outline: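 GR-coupled readout: NADPH consumption tracked by fluorescence, ex 340/em 450 nm, at t=0 and after 15 min at RT. Final mix 10 nM GPX1, 1 mM GSH, 0.5 mM CHP, 0.5 mM NADPH, 100 nM GR, 0.01% BSA, following 30 min enzyme–compound preincubation.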

[8] = target: Phospholipid hydroperoxide glutathione peroxidase GPX4 (Homo sapiens) (UniProt P36969); test: Primary qHTS Assay for Inhibitors of Recombinant Selenoprotein Glutathione Peroxidase 4 (GPX4) (AID 1845192); note: series mostly up to about 50 µM; % is set by controls: 0 for no effect and ±100 for the full control effect; nearly all actives have a fitted effect of over 65% in size
Sequence of Phospholipid hydroperoxide glutathione peroxidase GPX4 (Homo sapiens) (P36969 whole entry, looked up): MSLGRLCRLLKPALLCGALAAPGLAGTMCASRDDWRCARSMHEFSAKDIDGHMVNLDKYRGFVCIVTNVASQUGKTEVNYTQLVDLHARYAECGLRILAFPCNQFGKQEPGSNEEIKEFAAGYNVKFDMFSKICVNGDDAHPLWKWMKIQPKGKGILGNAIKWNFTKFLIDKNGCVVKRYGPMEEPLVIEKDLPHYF
Outline: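 Steps: GPX4 plus compound, 30 min RT; add GR/GSH/NADPH master mix; start with cumene hydroperoxide; read 340/450 nm fluorescence at 0 and 15 min. Finals were 200 nM GPX4, 1 mM GSH, 0.5 mM CHP, 0.5 mM NADPH, 100 nM GR.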

[9] = qHTS drug screen for cell cycle checkpoint inhibitors in PARPi-resistant BRCA-mutant ovarian cancer cell lines. (AID 1963452; calls by dose curve); settings: PEO1/OlaR viability, CellTiter-Glo luminescence, 96 h, stronger effect = lower value
Outline: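 PEO1, PEO4 and PEO1/OlaR ovarian cancer cells, 600 per well, exposed 96 h at 37C to a dilution series. Viability read by CellTiter-Glo luminescence, normalized to DMSO and empty wells; activity summarized as Z-AUC.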

[10] = Confirmatory qHTS for VERO E6 Cytotoxicity Assay: Counterscreen for SARS-CoV-2 CPE Assay (AID 1508605; calls by dose curve; note: series mostly up to about 20 µM; % is set by controls: 0 for no effect and ±100 for the full control effect; nearly all actives have a fitted effect of over 60% in size)
[11] = Confirmatory qHTS for activators (rescue) of SARS-CoV-2 Cytopathic Effect (CPE) (AID 1508606; calls by dose curve; note: potency is the fitted concentration of half-maximal effect; nearly all actives have a fitted effect of over 70% in size)

CC(C)OC(=O)CCCC=CC[C@@H]1[C@H](C=C[C@@H](O)COc2cccc(C(F)(F)F)c2)[C@H](O)C[C@@H]1O
Potency [1]: 38.5 µM (active)

O=C(NCCCNc1nc(Nc2ccc(N3CCOCC3)cc2)ncc1C1CC1)C1CCC1
Potency [2]: 10.3 µM (active)
Potency [3]: 11.6 µM (active)
Potency [4]: 22.4 µM (active)
Potency [5]: 5.25 µM (active)
Potency [6]: 7.42 µM (active)
Potency [7]: inactive
Potency [8]: inactive
Z-AUC [9]: 0.0288 (inactive)
Z-AUC ([9]; measured here: PEO1 parental Z-AUC): -0.267
Z-AUC ([9]; measured here: PEO4 Z-AUC): -0.524

COCC1OC(=O)c2coc3c2C1(C)C1=C(C3=O)C2CCC(=O)C2(C)CC1OC(C)=O (centres undefined)
Potency [2]: 20.6 µM (active)
Potency [3]: 6.51 µM (active)
Potency [5]: 3.66 µM (active)
Potency [6]: 1.3 µM (active)

CC(=O)O[C@@H]1CC2C(C)(C)C(=O)C=C[C@]2(C)C2CC[C@]3(C)C(=CC(=O)O[C@H]3c3ccoc3)[C@@]21C (some centres undefined)
Potency [3]: 14.6 µM (active)
Potency [10]: inactive
Potency [11]: 11.2 µM (active)
Potency [7]: inactive
